Screening data: PubChem, several laboratories
HSP90 refold inh: blocks HSP90-mediated luciferase refolding in reticulocyte lysate; inhibition, % at 5.6 µM; Rabbit reticulocyte lysate, luciferase refolding luminescence, 3 h; AID 1789; 290,000 tested, 0.91% active;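 active = inhibition above the screen-wide mean plus 3 SD, computed separately per campaign, cut at about 16% in these data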;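 note: 0% = DMSO wells and 100% = 60 µM geldanamycin wells; inhibitors lower the luminescence because luciferase stays unfolded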
Peg3 prom inh: inhibitors of Peg3 promoter; AID 588405; HeLa PEG-Prom luciferase reporter, luminescence, overnight; 360,000 tested, 1.7% active; inhibition, % at 20 µM;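 active = inhibition of at least 50% at 20 µM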
Mdm2 MdmX PPI: disrupts the human Mdm2-MdmX interaction. SaOS-2 split-luciferase Mdm2/MdmX complementation, luminescence. inhibition, % at 8 µM. 330,000 tested, 3% active. AID 485346;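 active = inhibition of at least 50% at 8 µM in the primary screen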
LGR2 inh: Drosophila LGR2 receptor signaling inhibition; inhibition, % at 9.99 µM; 380,000 tested, 0.35% active; HEK293 LGR2, CRE-luciferase, bursicon-stimulated, 4 h;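 active = drop in luminescence signal, shown as inhibition above about 50% in the replicate tests, limit read from the data, passing the limit was not always enough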;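 note: agonist challenge used bursicon conditioned medium at about half maximal strength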
CF NFkB block: inhibitors of cystic fibrosis induced NF-kB; KKLEB NF-kB-GFP reporter, PAF-induced, GFP fluorescence overnight; inhibition, % at 5 µM; 360,000 tested, 0.86% active; AID 588850;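 active = at least 50% inhibition at 5 µM, scaled per plate between neutral and stimulator controls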;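 note: PAF is a Pseudomonas aeruginosa culture filtrate used as stimulus; plate controls were PAF-stimulated DMSO wells for no effect and unstimulated DMSO wells for full effect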
KKLEB cytotox: CF airway cell cytotoxicity counter-screen; activity change (cytotoxicity), % at 5 µM; 360,000 tested, 0.36% active; AID 602141; KKLEB CF airway cells viability, ATPlite luminescence, overnight; hits give low values; cells stimulated with P. aeruginosa culture filtrate;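 active = corrected activity change at or below -50% at 5 µM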
Starred values were filed as active, the others as inactive; . = no result given. Sampled rows, rich in hits. Any-hit rate of the full collection: about 3.6%.

SMILES	HSP90 refold inh	Peg3 prom inh	Mdm2 MdmX PPI	LGR2 inh	CF NFkB block	KKLEB cytotox
Cc1ccc(C#N)c(SCc2ccccc2F)n1	1	-4	21	1	8	-13
O=C(C[C@H]1CC[C@@H]2[C@H](COC[C@@H](O)CN2C(=O)Nc2ccc(C(F)(F)F)cc2)O1)NCC1CC1	.	.	.	10	.	.
CCCCCCCCOC(=O)c1c(CSC(=N)N)n(C)c2cc(Br)c(OC(C)=O)cc12	2	98*	-5	4	16	22
COCC(=O)N1[C@H](C#N)[C@H](c2ccccc2-c2ccc(C)cc2)[C@H]1CO	.	.	.	9	.	.
C[C@@H]1CN([C@H](C)CO)C(=O)Cc2cc(NC(=O)Nc3ccc(C(F)(F)F)cc3)ccc2O[C@@H]1CN(C)S(C)(=O)=O	.	.	.	-12	.	.
C[C@@H]1CN([C@@H](C)CO)C(=O)CCCn2cc(nn2)CO[C@@H]1CN(C)C(=O)OCc1ccccc1	.	.	.	-4	.	.
C[C@@H]1CCCCO[C@H](CN(C)C(=O)Nc2ccc(F)cc2)[C@@H](C)CN([C@H](C)CO)C(=O)c2cc(NC(=O)NC3CCCCC3)ccc2O1	.	.	.	6	.	.
CCOC(=O)c1ccc(N/C=C\C(=O)c2cccc(OC)c2)cc1	3	-175	-70	-31	21	-4
C=C1CCC[C@]2(C)C[C@H]3OC(=O)C(CNC(C)CCCC(C)C)[C@H]3CC12 (some centres not stated)	2	104*	21	27	7	-3
Cc1ccc(NC(=O)c2ncn(CCCN[C@H](C)c3cccc4ccccc34)n2)cc1C	.	85*	.	12	14	4
Cc1nc(NC(=O)c2ccc3c(c2)OCO3)ccc1Br	-2	-281	-170	-98	-11	8
CC(C)(C)C(=O)Cn1ncc(Cl)c(Cl)c1=O	3	104*	.	.	46	-18
CO[C@@H](CN(C)S(=O)(=O)c1ccc(Cl)cc1)[C@H](C)CN(C(=O)Nc1ccccc1F)[C@@H](C)CO	.	.	.	12	.	.
CCOc1cc(/C=C2\C(=O)N(c3nc(-c4ccc(Br)cc4)cs3)N=C2c2ccccc2)ccc1O	1	51*	11	.	-2	14
Cn1c(NCCN2CCCC2)nc2cc(-c3cccc(C(F)(F)F)c3)sc2c1=O	.	58*	.	16	0	2
COc1cc(C2Oc3ccccc3C=C2[N+](=O)[O-])cc(OC)c1OC (configuration not stated)	-5	52*	.	42	-29	-14
Cc1ccc(NC(=O)NCC2CCN(Cc3cccc(Cl)c3)CC2)cc1Cl	2	83*	31	6	17	-17
COCC(=O)N(C)C[C@@H]1Oc2ncc(-c3ccc(C#N)cc3)cc2C(=O)N([C@@H](C)CO)C[C@H]1C	.	.	.	-19	.	.
CN(C)CC/C=C1/c2ccccc2Sc2c(O)cc(Cl)cc21	1	15	43	.	0	-4
O=C(/C=C\Nc1cccc(F)c1)c1cccs1	0	-226	-147	.	0	-9
C[C@H]1CN([C@@H](C)CO)C(=O)Cc2cc(NC(=O)NC3CCCCC3)ccc2O[C@@H]1CN(C)Cc1ccc(C(F)(F)F)cc1	.	.	.	6	.	.
O=C(Oc1ccc(Br)cc1C(=O)/C=C/c1ccccc1F)c1ccco1	4	50*	23	-10	12	-10
N#Cc1ccc(-c2csc(NNC(=O)c3ccccc3)n2)cc1	-2	0	40	-1	-2	3
C[C@@H]1CN([C@H](C)CO)C(=O)Cc2cc(NC(=O)CCN3CCOCC3)ccc2O[C@H]1CN(C)S(=O)(=O)c1ccc(Cl)cc1	.	.	.	-7	.	.
CCC(=O)Nc1ccc2c(c1)OC[C@H](C)N(CCc1ccccc1)C[C@@H](C)[C@H](OC)CN(C)C2=O	.	.	.	1	.	.
Cc1noc(C)c1NC(=O)Nc1ccc2c(c1)C(=O)N([C@@H](C)CO)C[C@H](C)[C@@H](CN(C)C(=O)Nc1cccc3ccccc13)OCCCC[C@H](C)O2	.	.	.	-13	.	.
COc1ccc(-c2[nH]ncc2/C=C(/C#N)C(=O)NC2CCCCCC2)cc1	-3	50*	46	.	29	-15
O=C(Nc1cnccn1)c1cccc(C(F)(F)F)c1	-2	-18	6	.	4	10
CSCCC(NC(=O)CCC(=O)OCC(=O)[C@@]1(O)CCC2[C@@H]3CCC4=CC(=O)C=C[C@]4(C)C3[C@@H](O)C[C@@]21C)C(=O)O (some centres not stated)	-4	-15	-36	6	72*	38
O=C1/C(=C\c2ccc(Cl)c(Cl)c2)CN(C(=O)CCN2CCOCC2)C/C1=C/c1ccc(Cl)c(Cl)c1	.	98*	.	91*	90*	-78*
